# Reference: PubChem BioAssay
# Where “and” joins values, the source holds several entries; their conditions need not be identical. Equal values may be shown once. Calls of active or inactive are those of the source.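 Rule for the calls, unless noted: active = compounds whose cell count with miR-34 switched on is under 0.7 times the count with it off; inactive = the rest.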
# Assays:
# [1] = sensitizers of A549 cells to miR-34 induction, primary screen, imaging, A549 dox-inducible miR-34, nuclei and caspase counts (AID 1347080); details: A549 miR-34 inducible, Hoechst nuclei count, 48 h
# [2] = survival rescue of mitochondrial mutant cells in low glucose, primary screen, MELAS cybrids, Rieske KO mouse fibroblasts, CellTiter-Glo (AID 1508586;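 active = mean z-score across replicates of 1.96 or higher in either the MELAS or the Rieske mutant cell line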;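 note: z relative to plate mean and SD of compound and empty wells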)
# [3] = target: NAD(+) hydrolase SARM1 (Homo sapiens) (UniProt Q6SZW1); test: SARM1 TIR NADase inhibitors, cell lysate, NAD-Glo luminescence (AID 1508614;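 active = compound whose remaining NAD level is above about 45 nM, limit read from the data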;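 note: higher remaining NAD means stronger inhibition of SARM1 NADase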); details: SAM-TIR HEK293T lysate NADase, at 1 µM, stronger effect = higher value
# Sequence of NAD(+) hydrolase SARM1 (Homo sapiens) (Q6SZW1 whole entry, looked up, the tested form may be a part): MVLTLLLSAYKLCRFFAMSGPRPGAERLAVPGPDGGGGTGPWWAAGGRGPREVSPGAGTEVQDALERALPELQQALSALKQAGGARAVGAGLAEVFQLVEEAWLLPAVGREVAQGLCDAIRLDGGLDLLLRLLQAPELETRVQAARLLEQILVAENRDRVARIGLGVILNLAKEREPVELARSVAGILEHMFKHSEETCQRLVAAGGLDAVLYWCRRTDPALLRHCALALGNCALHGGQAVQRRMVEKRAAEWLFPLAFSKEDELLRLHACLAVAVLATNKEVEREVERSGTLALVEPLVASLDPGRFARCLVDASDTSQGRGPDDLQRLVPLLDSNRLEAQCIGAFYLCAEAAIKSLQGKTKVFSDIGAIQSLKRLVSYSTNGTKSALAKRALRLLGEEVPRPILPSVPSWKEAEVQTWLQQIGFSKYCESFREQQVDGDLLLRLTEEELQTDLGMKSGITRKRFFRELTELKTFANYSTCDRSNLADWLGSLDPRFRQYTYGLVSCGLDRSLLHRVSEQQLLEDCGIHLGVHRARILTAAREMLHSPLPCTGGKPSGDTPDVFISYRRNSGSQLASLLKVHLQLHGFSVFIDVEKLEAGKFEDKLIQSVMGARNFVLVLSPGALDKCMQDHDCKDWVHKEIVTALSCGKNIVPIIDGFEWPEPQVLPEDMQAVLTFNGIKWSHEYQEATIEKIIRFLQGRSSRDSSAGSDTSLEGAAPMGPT
# [4] = target: Mitogen-activated protein kinase 7 (Homo sapiens) (UniProt Q13164); test: ERK5 transactivation activators in reporter cells, primary screen, cell-based, HTS (AID 1508626;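 active = luciferase signal above three times the same-plate solvent-only control wells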;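 note: luciferase driven by Gal4-ERK5 fusion binding five Gal4 sites before minimal TATA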); details: HeLa Gal4-ERK5 transactivation, 18 h, at 5 µM, stronger effect = higher value
# Sequence of Mitogen-activated protein kinase 7 (Homo sapiens) (Q13164 whole entry, looked up, the tested form may be a part): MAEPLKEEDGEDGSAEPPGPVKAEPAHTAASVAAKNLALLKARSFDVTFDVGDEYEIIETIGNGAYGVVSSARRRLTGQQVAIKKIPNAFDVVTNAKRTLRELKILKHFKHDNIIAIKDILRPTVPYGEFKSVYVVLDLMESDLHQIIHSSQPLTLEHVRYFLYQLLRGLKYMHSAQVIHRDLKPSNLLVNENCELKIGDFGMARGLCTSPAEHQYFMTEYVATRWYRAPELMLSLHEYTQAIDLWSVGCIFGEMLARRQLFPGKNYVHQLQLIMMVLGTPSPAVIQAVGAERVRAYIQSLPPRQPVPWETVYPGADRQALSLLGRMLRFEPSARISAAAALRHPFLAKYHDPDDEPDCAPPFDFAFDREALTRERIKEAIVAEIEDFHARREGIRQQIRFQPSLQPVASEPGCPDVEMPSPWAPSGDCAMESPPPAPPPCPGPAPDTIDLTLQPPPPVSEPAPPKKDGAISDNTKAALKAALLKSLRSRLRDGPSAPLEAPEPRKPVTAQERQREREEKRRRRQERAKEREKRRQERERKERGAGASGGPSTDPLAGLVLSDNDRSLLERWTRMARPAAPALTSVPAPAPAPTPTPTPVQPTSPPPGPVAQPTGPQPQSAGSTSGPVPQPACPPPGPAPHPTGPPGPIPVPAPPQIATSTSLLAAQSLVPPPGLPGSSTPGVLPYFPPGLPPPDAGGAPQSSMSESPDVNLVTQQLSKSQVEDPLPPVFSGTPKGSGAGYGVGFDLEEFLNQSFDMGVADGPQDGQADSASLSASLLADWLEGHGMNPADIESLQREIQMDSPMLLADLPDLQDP
# [5] = stronger effect = lower value, cell number ratio, induced over uninduced
# [6] = measured here: relative caspase fold change +Dox/-Dox
# [7] = measured here: total cells with miR-34 induction, stronger effect = lower value
# [8] = measured here: total cells without miR-34 induction
# [9] = MELAS cybrid survival, CellTiter-Glo 48 h, stronger effect = higher value
# [10] = Rieske KO mouse fibroblast survival, CellTiter-Glo 72 h
SMILES,"fold change [1, 5]","fold change [1, 6]","cell count [1, 7]","cell count [1, 8]","z-score [2, 9]","z-score [2, 10]",remaining NAD [3],luciferase signal [4]
CCCCN(CCCC)CCCOC(=O)c1ccc(N)cc1,0.866 (inactive) and 0.888 (inactive),2.02 and 4.13,8920 and 11400,10300 and 12800,0.278 (inactive),-0.637,10 nM (inactive),120 AU (inactive)
C=CCSCC1Nc2cc(Cl)c(S(N)(=O)=O)cc2S(=O)(=O)N1 (stereo not drawn),0.925 (inactive) and 0.942 (inactive),0.973 and 1.58,8690 and 12000,9400 and 12700,-0.333 (inactive),-0.472,10 nM (inactive),40 AU (inactive)
Oc1c(Br)cc(Br)c2cccnc12,0.97 (inactive),0.803,7880,8120,-0.25 (inactive),-0.139,10 nM (inactive),88 AU (inactive)
CCCc1ncc(C[n+]2ccccc2C)c(N)n1,0.899 (inactive) and 0.934 (inactive) and 0.817 (inactive),1.48 and 1.05 and 2.66,8050 and 8570 and 10100,8960 and 9180 and 12400,-0.137 (inactive) and -0.369 (inactive),-0.2 and 0.188,10 nM (inactive),52 AU (inactive)
CCCCCCCCNC(C)C(O)c1ccc(SC(C)C)cc1 (stereo not drawn),0.989 (inactive) and 0.828 (inactive),0.711 and 5.68,4220 and 5020,4270 and 6060,-2.11,11.2,10 nM (inactive),60 AU (inactive)
CCCCC1C(=O)N(c2ccccc2)N(c2ccc(O)cc2)C1=O (stereo not drawn),0.952 (inactive) and 0.848 (inactive),0.53 and 1.48,8300 and 10300,8720 and 12100,-1.46 (inactive),-1.25,10 nM (inactive),144 AU (inactive)
CN1CCOC(c2ccccc2)c2ccccc2C1 (stereo not drawn),0.979 (inactive) and 0.925 (inactive),1.1 and 3.08,8830 and 11200,9020 and 12100,0.332 (inactive),0.617,10 nM (inactive),120 AU (inactive)
CN1CCC(OC(c2ccccc2)c2ccccc2)CC1,0.843 (inactive) and 0.871 (inactive),1.44 and 0.876,8640 and 11300,10200 and 13000,0.35 (inactive),0.809,10 nM (inactive),32 AU (inactive)
CN1[C@@H]2CC[C@H]1CC(OC(=O)C(O)c1ccccc1)C2 (stereo partly drawn),0.916 (inactive),1.3,8240,9000,0.652 (inactive),0.375,10 nM (inactive),40 AU (inactive)
O=C(O)c1ccccc1O,0.935 (inactive) and 0.936 (inactive),0.622 and 2.5,8100 and 11600,8660 and 12400,-0.0591 (inactive),-0.159,10 nM (inactive),24 AU (inactive)
O=C(COc1ccc(Cl)cc1)N1CCN(Cc2ccc3c(c2)OCO3)CC1,0.875 (inactive),1.39,8260,9440,0.452 (inactive),0.138,10 nM (inactive),84 AU (inactive)
CCN(CC)CCNC(=O)COc1ccc(OC)cc1,0.859 (inactive) and 0.867 (inactive),1.24 and 3.74,9000 and 11100,10500 and 12800,0.396 (inactive),-0.0981,10 nM (inactive),72 AU (inactive)
CCCCc1nc(Cl)c(CO)n1Cc1ccc(-c2ccccc2-c2nn[nH]n2)cc1,0.884 (inactive) and 0.804 (inactive),0.724 and 6.97,7690 and 9920,8690 and 12300,-0.213 (inactive) and 0.409 (inactive),-0.0146 and 0.701,10 nM (inactive),44 AU (inactive)
O=c1cc[nH]c(=S)[nH]1,0.917 (inactive),0.54,7500,8180,-0.297 (inactive),-0.0433,10 nM (inactive),100 AU (inactive)
O=C1c2cccc(O)c2C(=O)c2c(O)cccc21,0.868 (inactive),4.67,9530,11000,0.3 (inactive),0.397,10 nM (inactive),176 AU (inactive)
CCCCC(CC)CN1CN(CC(CC)CCCC)CC(C)(N)C1 (stereo not drawn),0.838 (inactive),1.46,8130,9710,-1.45 (inactive),-0.231,10 nM (inactive),88 AU (inactive)
CCOc1ccc(Cc2nccc3cc(OCC)c(OCC)cc23)cc1OCC,0.917 (inactive),1.32,5900,6440,0.91 (inactive),1.27,10 nM (inactive),68 AU (inactive)
CCn1cc(C(=O)O)c(=O)c2cnc(N3CCCC3)nc21,0.925 (inactive),1.02,8260,8920,-0.0207 (inactive),-0.983,10 nM (inactive),80 AU (inactive)
COc1cccc(OC)c1C(=O)N[C@@H]1C(=O)N2[C@@H]1SC(C)(C)[C@@H]2C(=O)O,0.949 (inactive),0.959,11700,12400,-0.625 (inactive),-0.275,10 nM (inactive),32 AU (inactive)
CN1CCN(C(c2ccccc2)c2ccccc2)CC1,0.854 (inactive) and 1.14 (inactive) and 0.917 (inactive),1.3 and 0.825 and 1.5,8120 and 9280 and 11100,9500 and 8140 and 12100,-0.157 (inactive) and 0.0064 (inactive),-0.181 and 0.467,10 nM (inactive),124 AU (inactive)
Nc1nc2c(c(=O)[nH]1)N(C=O)C(CNc1ccc(C(=O)N[C@@H](CCC(=O)O)C(=O)O)cc1)CN2 (stereo partly drawn),0.908 (inactive) and 0.841 (inactive),0.756 and 0.824,9140 and 10900,10100 and 12900,-0.42 (inactive),0.152,10 nM (inactive),72 AU (inactive)
Cc1c(NC(C)C)c(=O)n(-c2ccccc2)n1C,0.876 (inactive),1.14,8020,9170,-0.485 (inactive),-0.708,10 nM (inactive),56 AU (inactive)
O=C(O)CCC(=O)Nc1ccc(S(=O)(=O)Nc2nccs2)cc1,0.889 (inactive) and 0.92 (inactive),0.9 and 3.43,8630 and 11000,9720 and 12000,0.0389 (inactive),0.552,10 nM (inactive),28 AU (inactive)
COc1ccc(NS(=O)(=O)c2ccc(N)cc2)nn1,0.86 (inactive) and 0.96 (inactive) and 0.867 (inactive),1.18 and 0.826 and 3.5,7560 and 8690 and 11000,8780 and 9050 and 12700,-0.236 (inactive) and -0.537 (inactive),-0.178 and -1.12,10 nM (inactive),28 AU (inactive)
CCCCOc1cc(C(=O)NCCN(CC)CC)c2ccccc2n1,0.83 (inactive) and 0.969 (inactive) and 0.813 (inactive),0.865 and 0.646 and 1.83,7720 and 7790 and 10400,9300 and 8040 and 12800,-0.328 (inactive) and -0.63 (inactive),-0.208 and 0.449,10 nM (inactive),40 AU (inactive)
CCN1CCCC(OC(=O)C(c2ccccc2)c2ccccc2)C1 (stereo not drawn),0.985 (inactive) and 0.905 (inactive),0.865 and 4.46,9410 and 10800,9550 and 11900,0.463 (inactive),-0.154,10 nM (inactive),64 AU (inactive)
